Data on 60 sequences can be found in paper PMC9838217, “Structure of SALL4 zinc finger domain reveals link between AT-rich DNA binding and Okihiro syndrome”.

Numbering of substitutions follows the chain as printed.

The target in assay [1] is T1, SALL4 ZFC4 R900W (HT-SELEX) (Mus musculus, UniProt Q8BX22 870-940, R900W).
T1 sequence: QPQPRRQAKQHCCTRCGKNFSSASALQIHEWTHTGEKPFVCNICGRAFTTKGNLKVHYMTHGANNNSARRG
The experiment in a line: HT-SELEX; high values mean tight binding. Conditions: protein: recombinant; vector His6-GST; dsDNA, one strand shown. The essentials:
(§1)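 Library DNA (1.5 µg in cycle one, 200 ng in later cycles) was incubated with 1 µg of purified recombinant mouse SALL4 zinc finger cluster 4, residues 870–940, in 100 µl buffer (10 mM Tris–HCl pH 7.5, 50 mM NaCl, poly(dI-dC), DTT) at room temperature for 10 min. Up to 6 rounds of Ni2+ bead capture, washing, PCR amplification and reselection were run in triplicate. Reads from MiSeq sequencing were scanned for 6-mers. For each canonical k-mer, binding signal is its read fraction as fold change versus the original random library.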

The target in assay [2] is T2, SALL4 ZFC4 G921D (HT-SELEX) (Mus musculus, UniProt Q8BX22 870-940, G921D).
T2 sequence: T1 sequence with W31R, G52D
The experiment in a line: HT-SELEX; high values mean tight binding. Conditions: protein: recombinant; vector His6-GST; dsDNA, one strand shown. The essentials:
as §1

With CAGGGC, the binding signal in assay [1] worked out at 0.185 ± 0.0225 fold-change vs cycle 0; in assay [2], 0.31 ± 0.0787 fold-change vs cycle 0.

As to GCGGGA, the binding signal in assay [1] was determined as 0.149 ± 0.0162 fold-change vs cycle 0; in assay [2], 0.256 ± 0.0688 fold-change vs cycle 0.

Consider GGCGAC, for which the values for the binding signal in assay [1] and in assay [2] were 0.0863 ± 0.00668 fold-change vs cycle 0 and 0.208 ± 0.0638 fold-change vs cycle 0, respectively.

For the sequence CAGCGA, the binding signal in assay [1] came out at 0.275 ± 0.0083 fold-change vs cycle 0; in assay [2] it was 0.404 ± 0.0764 fold-change vs cycle 0.

ATGCGG: the binding signal in assay [1] was 0.275 ± 0.0176 fold-change vs cycle 0; in assay [2], 0.409 ± 0.0549 fold-change vs cycle 0.

As for CGCGTC, the binding signal turned out to be 0.112 ± 0.0164 fold-change vs cycle 0 in assay [1] and 0.207 ± 0.0615 fold-change vs cycle 0 in assay [2].

Take ACGGGG: the binding signal was found to be 0.257 ± 0.00971 fold-change vs cycle 0 in assay [1] and 0.37 ± 0.0678 fold-change vs cycle 0 in assay [2].

With CACCCG, the binding signal in assay [1] turned out to be 0.244 ± 0.0244 fold-change vs cycle 0; in assay [2], 0.342 ± 0.0506 fold-change vs cycle 0.

Turning to CGCTGC, the binding signal in assay [1] was 0.0919 ± 0.0151 fold-change vs cycle 0; in assay [2], 0.201 ± 0.0834 fold-change vs cycle 0.

For the sequence GGCAAC, the binding signal in assay [1] came to 0.322 ± 0.0219 fold-change vs cycle 0; in assay [2] it was 0.438 ± 0.0577 fold-change vs cycle 0.

On to CTACGC, for which the binding signal in assay [1] is 0.278 ± 0.0143 fold-change vs cycle 0; in assay [2] it was 0.414 ± 0.0855 fold-change vs cycle 0.

CCCGCG: the figures for the binding signal in assay [1] and in assay [2] were 0.0543 ± 0.006 fold-change vs cycle 0 and 0.134 ± 0.057 fold-change vs cycle 0, respectively.

Take ACGCCG: the binding signal stood at 0.0708 ± 0.0067 fold-change vs cycle 0 in assay [1] and 0.183 ± 0.0752 fold-change vs cycle 0 in assay [2].

In the case of CGCCGC, the binding signal in assay [1] worked out at 0.0234 ± 0.0032 fold-change vs cycle 0; in assay [2], 0.091 ± 0.0475 fold-change vs cycle 0.

Consider CTCGCA, for which the figures for the binding signal in assay [1] and in assay [2] were 0.319 ± 0.0197 fold-change vs cycle 0 and 0.471 ± 0.0656 fold-change vs cycle 0, respectively.

For AGCGGA, the binding signal in assay [1] worked out at 0.313 ± 0.018 fold-change vs cycle 0; in assay [2], 0.432 ± 0.054 fold-change vs cycle 0.

As for AGGGCC, the results for the binding signal in assay [1] and in assay [2] were 0.158 ± 0.0102 fold-change vs cycle 0 and 0.28 ± 0.0679 fold-change vs cycle 0, respectively.

CGAGCA: the binding signal in assay [1] was 0.299 ± 0.00719 fold-change vs cycle 0; in assay [2] it was 0.447 ± 0.0658 fold-change vs cycle 0.

GCGTGA: the binding signal came out at 0.325 ± 0.00871 fold-change vs cycle 0 in assay [1] and 0.455 ± 0.056 fold-change vs cycle 0 in assay [2].

CACCCC: the binding signal in assay [1] amounted to 0.309 ± 0.0175 fold-change vs cycle 0; in assay [2], 0.407 ± 0.058 fold-change vs cycle 0.

As for CAGGGG, the binding signal in assay [1] amounted to 0.308 ± 0.0124 fold-change vs cycle 0; in assay [2] it was 0.417 ± 0.0612 fold-change vs cycle 0.

As for CGCGCA, the binding signal in assay [1] was found to be 0.0534 ± 0.00681 fold-change vs cycle 0; in assay [2], 0.139 ± 0.0597 fold-change vs cycle 0.

With AGAATA, the binding signal in assay [1] amounted to 2.17 ± 0.0929 fold-change vs cycle 0; in assay [2], 1.84 ± 0.188 fold-change vs cycle 0.

Regarding TCCGCA, the binding signal in assay [1] stood at 0.269 ± 0.0199 fold-change vs cycle 0; in assay [2], 0.408 ± 0.0556 fold-change vs cycle 0.

For the sequence GCCGCC, the binding signal came to 0.0335 ± 0.00625 fold-change vs cycle 0 in assay [1] and 0.107 ± 0.0564 fold-change vs cycle 0 in assay [2].

Consider GCAGAC, for which the figures for the binding signal in assay [1] and in assay [2] were 0.369 ± 0.0281 fold-change vs cycle 0 and 0.48 ± 0.0825 fold-change vs cycle 0, respectively.

As to ACGGCA, the binding signal came out at 0.221 ± 0.00749 fold-change vs cycle 0 in assay [1] and 0.353 ± 0.0815 fold-change vs cycle 0 in assay [2].

As to GCGAGA, the binding signal came to 0.334 ± 0.0226 fold-change vs cycle 0 in assay [1] and 0.472 ± 0.0669 fold-change vs cycle 0 in assay [2].

Regarding GGCGCC, the binding signal in assay [1] stood at 0.0274 ± 0.00854 fold-change vs cycle 0; in assay [2] it was 0.102 ± 0.0477 fold-change vs cycle 0.

In the case of GCCGAA, the results for the binding signal in assay [1] and in assay [2] were 0.189 ± 0.0081 fold-change vs cycle 0 and 0.319 ± 0.0704 fold-change vs cycle 0, respectively.

GCCAGC: the binding signal in assay [1] worked out at 0.102 ± 0.00774 fold-change vs cycle 0; in assay [2], 0.211 ± 0.0594 fold-change vs cycle 0.

As for CTGCCA, the binding signal in assay [1] amounted to 0.304 ± 0.0171 fold-change vs cycle 0; in assay [2], 0.451 ± 0.0863 fold-change vs cycle 0.

GCGGAA: the binding signal in assay [1] was determined as 0.245 ± 0.0256 fold-change vs cycle 0; in assay [2] it was 0.373 ± 0.0585 fold-change vs cycle 0.

As to GGCGCA, the binding signal in assay [1] turned out to be 0.0622 ± 0.0107 fold-change vs cycle 0; in assay [2], 0.16 ± 0.0742 fold-change vs cycle 0.

As for GCACGA, the binding signal in assay [1] amounted to 0.281 ± 0.0197 fold-change vs cycle 0; in assay [2] it was 0.432 ± 0.0801 fold-change vs cycle 0.

Take CCTCCG: the binding signal was found to be 0.252 ± 0.0142 fold-change vs cycle 0 in assay [1] and 0.367 ± 0.0686 fold-change vs cycle 0 in assay [2].

As to CCCACC, the results for the binding signal in assay [1] and in assay [2] were 0.282 ± 0.00918 fold-change vs cycle 0 and 0.397 ± 0.0572 fold-change vs cycle 0, respectively.

GAGGCC: the binding signal in assay [1] is 0.158 ± 0.00288 fold-change vs cycle 0; in assay [2], 0.286 ± 0.0765 fold-change vs cycle 0.

For the sequence AGGCGA, the binding signal is 0.276 ± 0.00793 fold-change vs cycle 0 in assay [1] and 0.438 ± 0.0693 fold-change vs cycle 0 in assay [2].

In the case of CCGGGA, the values for the binding signal in assay [1] and in assay [2] were 0.237 ± 0.0178 fold-change vs cycle 0 and 0.341 ± 0.0693 fold-change vs cycle 0, respectively.

Consider ACCGCT, for which the figures for the binding signal in assay [1] and in assay [2] were 0.31 ± 0.02 fold-change vs cycle 0 and 0.44 ± 0.0953 fold-change vs cycle 0, respectively.

On to CTTGGC, for which the binding signal in assay [1] amounted to 0.308 ± 0.0227 fold-change vs cycle 0; in assay [2], 0.45 ± 0.0809 fold-change vs cycle 0.

For CGAGGC, the values for the binding signal in assay [1] and in assay [2] were 0.149 ± 0.0127 fold-change vs cycle 0 and 0.271 ± 0.0651 fold-change vs cycle 0, respectively.

As for GTGCAC, the binding signal worked out at 0.313 ± 0.0179 fold-change vs cycle 0 in assay [1] and 0.456 ± 0.0786 fold-change vs cycle 0 in assay [2].

As for CAGCCC, the binding signal in assay [1] came out at 0.16 ± 0.0179 fold-change vs cycle 0; in assay [2], 0.287 ± 0.0742 fold-change vs cycle 0.

For the sequence GGGCGA, the binding signal was 0.127 ± 0.00943 fold-change vs cycle 0 in assay [1] and 0.251 ± 0.0728 fold-change vs cycle 0 in assay [2].

GATCGC: the binding signal in assay [1] is 0.301 ± 0.0313 fold-change vs cycle 0; in assay [2], 0.461 ± 0.0896 fold-change vs cycle 0.

In the case of ACGCGA, the binding signal in assay [1] was determined as 0.245 ± 0.0174 fold-change vs cycle 0; in assay [2], 0.365 ± 0.0478 fold-change vs cycle 0.

For the sequence GGCTCA, the results for the binding signal in assay [1] and in assay [2] were 0.336 ± 0.00359 fold-change vs cycle 0 and 0.477 ± 0.0634 fold-change vs cycle 0, respectively.

As for CCGGTC, the binding signal amounted to 0.202 ± 0.0231 fold-change vs cycle 0 in assay [1] and 0.315 ± 0.0731 fold-change vs cycle 0 in assay [2].

Consider CGCGCG, for which the binding signal in assay [1] is 0.0217 ± 0.00502 fold-change vs cycle 0; in assay [2], 0.0939 ± 0.0507 fold-change vs cycle 0.

As to GCAGGC, the binding signal turned out to be 0.124 ± 0.00995 fold-change vs cycle 0 in assay [1] and 0.24 ± 0.0592 fold-change vs cycle 0 in assay [2].

Regarding TGGCCA, the binding signal stood at 0.236 ± 0.00832 fold-change vs cycle 0 in assay [1] and 0.386 ± 0.0718 fold-change vs cycle 0 in assay [2].

As for ATGGGC, the binding signal in assay [1] was found to be 0.3096 ± 0.00283 fold-change vs cycle 0; in assay [2] it was 0.446 ± 0.0581 fold-change vs cycle 0.

As for GGCGGA, the binding signal is 0.12 ± 0.0101 fold-change vs cycle 0 in assay [1] and 0.238 ± 0.0604 fold-change vs cycle 0 in assay [2].

Consider CCCGGG, for which the binding signal in assay [1] is 0.132 ± 0.0102 fold-change vs cycle 0; in assay [2], 0.234 ± 0.0711 fold-change vs cycle 0.

AGCCGA: the values for the binding signal in assay [1] and in assay [2] were 0.263 ± 0.0162 fold-change vs cycle 0 and 0.384 ± 0.065 fold-change vs cycle 0, respectively.

For the sequence GGGCAC, the figures for the binding signal in assay [1] and in assay [2] were 0.144 ± 0.00697 fold-change vs cycle 0 and 0.281 ± 0.0804 fold-change vs cycle 0, respectively.

In the case of AGAGGC, the binding signal was found to be 0.355 ± 0.0197 fold-change vs cycle 0 in assay [1] and 0.484 ± 0.0611 fold-change vs cycle 0 in assay [2].

For the sequence CCGTCC, the binding signal in assay [1] was 0.206 ± 0.0173 fold-change vs cycle 0; in assay [2], 0.337 ± 0.0624 fold-change vs cycle 0.
